“And” between values parts separate entries of the source, which are not always exact repeats. Identical values can stand only once. About 83,000 compounds went through this panel and 20% of them were active in at least one assay; those are over-represented in the sample as a whole.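 Results are percent growth after 48 hours of single-concentration exposure. 100 means growth as in untreated cells, lower positive values show inhibition; negative values down to -100 show cell death.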 The source made the active and inactive calls. How the source made its calls: active means growth percent below 10; inactive means the rest.

The experiment deals with PC-3 prostate. The experiment is described as follows: NCI-60 one-dose screen, 48 h (100 = growth as untreated, 0 = no growth, -100 = all killed). Conditions: 10 µM unless noted.
For the compound `CS(=O)(=O)c1ccc(-n2nc(C(=O)NCc3ccccc3)cc2-c2ccc(Cl)cc2)cc1`, the growth was 75.5% (inactive).

Take `CCCCCCCCc1cccc(CC(=O)Nc2ccc(C)cc2C(=O)O)c1`: the growth was 46.8% [25 µM] (inactive). The same measure for `COc1ccc(-c2cc(C(=O)Oc3ccc(C=O)cc3OC)nn2-c2ccc(S(C)(=O)=O)cc2)cc1`: 90.7% (inactive).

Take `O=C(NN1C(=O)/C(=C/C=C/c2ccc([N+](=O)[O-])o2)SC1=S)c1ccncc1`: the growth is -63% (active). The same measure for `N#Cc1c(-c2ccc(F)cc2)nc(SCc2ccccc2)nc1N1CCNCC1`: -51.6% (active). The same measure for `COc1ccc(/C=C/C(=O)c2ccc(OC)c(S(N)(=O)=O)c2)c(C(F)(F)F)c1`: 11.2% (inactive). As for `COc1ccccc1Nc1nnc(-c2c[nH]c3ccccc23)o1`, the growth is 16.4% (inactive). In the case of `COc1ccc2c(c1)N=c1c-2cc2c(O)[nH]c(=S)n2c1=O` it was 37.7% (inactive); in that of `CS(=O)(=O)Nc1cc(-c2ccc3ncnc(N4CCc5cc(F)c(Cl)cc54)c3c2)cnc1Cl`, 12.9% (inactive); in that of `CC(=O)Nc1ccc(S(=O)(=O)Nc2ccc(-c3ccc4c(c3)NC(=O)/C4=C\c3ccc[nH]3)cc2)cc1`, 91.4% (inactive). In the case of `Cc1nn(-c2ccccc2)c2nc(C)n(CC(=O)N/N=C/c3cccc([N+](=O)[O-])c3)c(=O)c12` it was 80.1% (inactive). `CCC(=O)c1cc(C(=O)OC)c2ccc3c4ccccc4ccc3n12`: the growth was 92.6% (inactive). With `Cc1ccc(C(=O)Nc2cc(-n3cnc(F)c3)cc(C(F)(F)F)c2)cc1C#Cc1cnc2cccnn12`, the growth is 89.8% (inactive). The same measure for `O=C(N=Nc1c(O)[nH]c2ccc(Cl)cc12)c1ccc2nc(-c3ccc(Cl)cc3)[nH]c2c1`: 28.1% (inactive); for `COc1cc(C=O)ccc1OC(=O)c1cc(-c2ccc(C)cc2)n(-c2ccc(S(C)(=O)=O)cc2)n1`: 100% (inactive); for `CC(C)CN1C(=O)/C(=C\C(=O)c2cc3ccccc3oc2=O)c2ccccc21`: 96.6% (inactive). The same measure for `Nc1nc2cc(-c3ccc4ncnc(NCc5ccccc5)c4c3)ccc2o1`: 25.2% (inactive); for `Cc1cccc(NCC(=O)N2CCN(c3ncnc4c3cnn4-c3ccccc3)CC2)c1`: 70% (inactive). The same measure for `Cn1cc(-c2cc(N)n3nc(-c4c[nH]c5ccccc45)cc3n2)c2cc(F)ccc21`: 17.4% (inactive); for `CCCCCCCCCc1ccc(C(=O)Nc2cc(C)ccc2C(=O)OC)cc1`: 105% (inactive); for `NC1(c2ccc(-c3ccc4ncnc(NCc5ccccc5)c4c3)cn2)COC1`: 94.4% (inactive) and 105% (inactive). For the compound `CCCCNC(=S)Nc1ccc(OCc2nc3ccc(Cl)cc3[nH]2)cc1`, the growth was 35.4% (inactive).

On to `CCC1(OC(=O)c2ccccc2SSCCOC(=O)CCCCC2SCC3NC(=O)NC32)C(=O)OCc2c1cc1n(c2=O)Cc2cc3ccccc3nc2-1` (stereo not drawn), for which the growth is 37.4% (inactive). In the case of `COc1ccc(/C=C/c2nc3ccccc3c(=O)n2CC(=O)Nc2ccccc2)cc1` it was 84.7% (inactive). In the case of `CC[C@]12C=CCN3CC[C@@]4(c5ccc(OC)cc5N(C)[C@H]4[C@@](O)(C(=O)OC)[C@@H]1OC(=O)CCCC[P+](c1ccc(F)cc1)(c1ccc(F)cc1)c1ccc(F)cc1)[C@@H]32` it was 15.7% (inactive); in that of `COc1ccccc1NC(=O)N/N=C/c1c[nH]c2ccccc12`, 35.2% (inactive). The same measure for `Cc1ccc(C2CC(c3ccc(NC(=O)Nc4ccccc4)cc3)=NN2c2ccc(S(C)(=O)=O)cc2)cc1` (stereo not drawn): 1.02% (active); for `CC1=C(C)C(=O)C(NCCN2CCOCC2)=C(Br)C1=O`: 61.8% (inactive); for `CC(=O)C[n+]1cccc2c3ccccc3ccc21`: 85.1% (inactive). On to `Cc1nn(-c2ccccc2)c2nc(C)n(CC(=O)N/N=C/c3ccccc3O)c(=O)c12`, for which the growth was 46.8% (inactive). The same measure for `O=C(CSc1nnc(-c2ccc(-c3nc4ccccc4[nH]3)cc2)o1)Nc1ccccc1`: 86.2% (inactive). The same measure for `Cc1cccc(-c2ccccc2Oc2ccc3nnc(Cl)n3n2)c1`: 103% (inactive). In the case of `Oc1cncc(-c2ccc3ncnc(N4CCc5cc(F)c(Cl)cc54)c3c2)c1` it was 57.4% (inactive); in that of `CCOc1ccccc1[C@H]1C(C(=O)c2ccc(Cl)cc2)C2(N[C@@H]1c1ccccc1)C(=O)Nc1ccc(Br)cc12` (stereo partly drawn), 5.34% (active). Take `Cc1ccc2c(c1)/C(=C/C(=O)c1cc3ccccc3oc1=O)C(=O)N2`: the growth was 73.5% (inactive). In the case of `Cc1ccc(C(=O)C[n+]2cccc3c4ccccc4ccc32)cc1` it was 18.7% (inactive).

For `COC(=O)CSC1=C(C)C(=O)C(OC)=C(OC)C1=O`, the growth was 76.9% (inactive). In the case of `CCCCCCCCc1ccc(C(=O)Nc2ccc(C)c(OP(=O)(O)O)c2)cc1` it was 91.3% (inactive).

(Values after PubChem BioAssay (NCI).)
